Test results taken from PubChem BioAssay AID2642 (Johns Hopkins Ion Channel Center, 2010).
In all, about 310,000 compounds went through this assay and about 3,900 (1.3%) were called active. The sample holds actives, similar compounds and a random draw of the others, so the mix is not that of the screen.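 How the source made its calls: active means compounds whose thallium flux B-score, printed positive for inhibition, exceeds three library SD while starting fluorescence stays within three; inactive means the rest.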

Target: Potassium voltage-gated channel subfamily KQT member 1 (Homo sapiens) (UniProt P51787)
Sequence (P51787 whole entry, looked up): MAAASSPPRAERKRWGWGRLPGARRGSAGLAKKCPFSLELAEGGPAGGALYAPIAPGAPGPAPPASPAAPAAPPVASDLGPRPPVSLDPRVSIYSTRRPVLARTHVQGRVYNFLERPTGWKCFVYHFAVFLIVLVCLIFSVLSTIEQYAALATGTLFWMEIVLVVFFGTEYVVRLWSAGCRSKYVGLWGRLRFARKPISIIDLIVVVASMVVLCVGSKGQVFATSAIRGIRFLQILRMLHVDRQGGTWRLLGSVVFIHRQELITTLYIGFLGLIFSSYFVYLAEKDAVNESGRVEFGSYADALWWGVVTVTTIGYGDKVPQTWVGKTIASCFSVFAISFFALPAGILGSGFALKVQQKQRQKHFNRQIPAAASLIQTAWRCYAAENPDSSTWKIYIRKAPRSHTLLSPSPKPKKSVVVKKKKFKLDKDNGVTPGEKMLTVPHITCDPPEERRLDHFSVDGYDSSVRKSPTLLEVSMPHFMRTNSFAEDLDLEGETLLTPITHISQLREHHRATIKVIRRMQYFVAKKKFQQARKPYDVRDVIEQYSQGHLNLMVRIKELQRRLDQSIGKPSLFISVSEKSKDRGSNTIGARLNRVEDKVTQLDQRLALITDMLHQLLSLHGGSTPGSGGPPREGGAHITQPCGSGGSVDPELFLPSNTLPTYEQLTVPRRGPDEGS
Experiment: inhibitors of human KCNQ1 channel, primary screen, cell-based, thallium flux, high-throughput (AID 2642);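 further: channel opened by potassium depolarization with thallium stimulus after 20 min compound exposure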
Settings: CHO-K1 KCNQ1, FluxOR thallium flux fluorescence, at 10 µM; stronger effect = higher value

Row | Structure (SMILES) | B-score
1 | S=C(NCc1ccc(Cl)cc1)NC12CC3CC(CC(C3)C1)C2 | 11 (active)
2 | O=C(NCCc1ccc(Cl)cc1)c1cccc(N2CCCC2=O)c1 | inactive
3 | Cc1cc(C(=O)CCC(=O)NNC(=O)c2ccccc2O)c(C)s1 | 6 (active)
4 | CC(=N\NC(=O)c1cc(Br)ccc1O)/C(=N/O)C(=O)Nc1ccccc1 | 9 (active)
5 | CCCCN(C)CCNC(=O)C1CCCN(S(=O)(=O)c2cccc3nsnc23)C1 (centres undefined) | inactive
6 | COc1cc(OC)c(S(=O)(=O)Nc2ccccc2C(=O)O)cc1S(=O)(=O)Nc1ccccc1C(=O)O | inactive
7 | CCOCc1nnc(NC(=O)CCC2CCCCC2)s1 | inactive
8 | NS(=O)(=O)c1cc2c(cc1Cl)NC(C(Cl)Cl)NS2(=O)=O (centres undefined) | inactive
9 | Cc1nc(N2CCC(C)CC2)c2c(C)c(C(=O)Nc3cc(F)ccc3C)sc2n1 | inactive
10 | CC1CCC2(CC1)NC(=O)N(CC(=O)c1ccc3c(c1)OCO3)C2=O (centres undefined) | inactive
11 | Cc1ccc(NC(=S)Nc2ccc(F)cc2)cc1 | inactive
12 | Cc1ccc(S(=O)(=O)c2c(COC(=O)c3cccc(Cl)c3)c(-c3ccccc3)nn2C)cc1 | inactive
13 | O=C(Nc1ccncc1)Nc1ccc(F)cc1 | inactive
14 | O=c1ccc2cc(S(=O)(=O)Nc3ccccc3F)ccc2o1 | inactive
15 | Cc1cccc(NC(=S)Nc2ccc3cn[nH]c3c2)c1 | inactive
16 | C=CCC1(CC=C)CCCN1C(=O)CC1C(=O)NCCN1Cc1ccccc1OC (centres undefined) | inactive
17 | COC(=O)c1ccc(/C=C2/C(=O)Oc3ccccc32)cc1 | inactive
18 | O=C(O)c1ccccc1NC(=O)c1ccccc1-c1ccccc1C(=O)O | inactive
19 | C/C(=N\NC(=S)NC1CCCCC1)c1ccc(C)o1 | inactive
20 | CCOC(=O)C1=C(C)Nc2sc(C(=O)c3ccc(Br)cc3)c(N)c2C1c1ccc(C(=O)OC)cc1 (centres undefined) | 8 (active)
21 | CCNS(=O)(=O)c1ccc(NC(=O)Nc2cccc(OC)c2)cc1 | inactive
22 | CC(=O)N/C(=C/c1ccc(Cl)cc1)C(=O)NCCc1c[nH]c2ccccc12 | inactive
23 | Cn1nccc1C(=O)NC1CCCc2c1cnn2-c1ccc(F)cc1F (centres undefined) | 9 (active)
24 | COc1c(N2CCN(C(=S)Nc3ccccc3F)C(C)C2)c(F)cc2c(=O)c(C(=O)O)cn(C3CC3)c12 (centres undefined) | inactive
25 | CCN1CC=C2C(C#N)=C(N)C(C#N)(C#N)[C@H](c3ccoc3)[C@H]2C1 | inactive
26 | COc1ccc(CC(NC(C)=O)C(=O)NC2CCN(C(=O)c3ccc(Cl)cc3)CC2)cc1 (centres undefined) | inactive
27 | O=C(Cc1cccc2ccccc12)NNC(=O)Nc1ccc(Cl)cc1 | 6 (active)

Row | Structure (SMILES) | B-score
28 | O=C(COC(=O)c1cccs1)NCc1cccs1 | inactive
29 | Cc1cccc(NC(=S)NCc2ccc3[nH]c4c(c3c2)CCCC4)c1 | 6 (active)
30 | CC(C)CN(Cc1c(O)ccc2c(=O)c(-c3ccccc3)coc12)CC(C)C | inactive
31 | CCOC(=O)Cn1c(=O)n(Cc2ccc(OC)cc2)c(=O)c2cccnc21 | inactive
32 | COc1ccccc1NC(=O)/C=C/C(N)=O | inactive
33 | Cc1noc(C)c1CSCC(=O)Nc1nc2ccc(Oc3ccccc3)cc2s1 | 8 (active)
34 | O=S(=O)(NCCSc1ccccn1)c1ccc(Cl)cc1 | inactive
35 | c1ccc2sc(NN=C3CCCC3)nc2c1 | inactive
36 | Cc1ccc(-c2noc(CN3CCN(Cc4ccccc4)CC3)n2)cc1 | inactive
37 | O=C(Nc1cccc(S(=O)(=O)Nc2ccc(Cl)cc2)c1)c1ccc2c(c1)OCCO2 | inactive
38 | N#Cc1c(-c2ccccc2)nc(SCc2ccc([N+](=O)[O-])cc2)[nH]c1=O | inactive
39 | COc1ccc(/C(=N\O)c2nccc3cc(OC)c(OC)cc23)cc1OC | inactive
40 | Cc1ccccc1Cn1c2ccccc2c2cnn(CC(=O)NCc3ccco3)c(=O)c21 | inactive
41 | Cc1ccccc1-n1cc(CNC(=O)C2CCC(=O)N(C3CC3)C2)cn1 (centres undefined) | inactive
42 | CCn1c(SCCC(C)C)nnc1-c1c[nH]c2ccccc12 | 6 (active)
43 | C=CCn1c(-c2ccccc2OCC)n[nH]c1=S | 6 (active)
44 | CCOc1ccc(CN2CCN(CCCc3ccccc3)C(CCO)C2)cc1 (centres undefined) | inactive
45 | CC(=O)N1CCC(C(=O)Nc2nc(-c3ccccc3)ns2)CC1 | inactive
46 | CC1CCCN(S(=O)(=O)c2ccc(N(C(=O)c3cnccn3)C(C(=O)NC3CCCCC3)c3cccs3)cc2)C1 (centres undefined) | inactive
47 | CN(C(=O)CCNC(=O)Cn1ccc2ccccc2c1=O)c1ccc(Br)cc1 | inactive
48 | COCc1cc(C)nc2sc3c(=O)n(-c4cccc5ccccc45)nnc3c12 | inactive
49 | Cc1cc(OCC(=O)N2CCN(c3ncccn3)CC2)ccc1Cl | inactive
50 | N/C(=N\c1nc2ccccc2o1)NC(=O)C(Cc1ccccc1)N1C(=O)c2ccccc2C1=O (centres undefined) | inactive
51 | O=C(Nc1sc2c(c1C(=O)O)CCC2)c1ccccc1F | inactive
52 | CC(C)CCN(C(=O)c1csnn1)C(C(=O)NC1CCCC1)c1ccccc1 (centres undefined) | inactive
53 | COc1ccc(CCNC(=O)c2ccccc2OCc2ccccc2)cc1 | inactive
54 | CC(C)=CCc1c(O)c(CC=C(C)C)c2occ(-c3ccc(O)cc3)c(=O)c2c1O | 11 (active)
